From PubChem BioAssay (Tox21)
Several values for one entry are separate records, joined by “and”; a condition that tells them apart may be missing. Equal values may be shown once. Records with an inconclusive call do not appear. Where a call stands in place of a potency, no number is given. The source holds several records for some structures; these can differ, active in one and inactive in another. Activity calls are given as the source filed them. Unless noted, the call rests on the fitted dose curve.

How the values were obtained:
[1] = Nuclear factor erythroid 2-related factor 2/antioxidant responsive element (Nrf2/ARE) small molecule agonists: qHTS cell viability counter screen in human keratinocytes (AID 1919968; active means well fitted curve in the direction sought with a large enough effect in the repeat runs; an effect the other way counts as inactive or inconclusive; further: nearly all actives have a fitted effect of over 55% in size; further: potency means the concentration at half of the fitted maximal effect)
Procedure, shortened: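 Stably transfected HaCaT (KeratinoSens), 1,500/well. Test agents in DMSO were applied for 23 h, 37 C/5% CO2. CellTiter-Fluor was incubated 1 h before the fluorescence read.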

[2] = Nuclear factor erythroid 2-related factor 2/antioxidant responsive element (Nrf2/ARE) small molecule agonists: luciferase reporter gene qHTS assay in human keratinocytes (AID 1919969); further: nearly all actives have a fitted effect of over 35% in size; further: potency means the concentration at half of the fitted maximal effect
[3] = target: Gonadotropin-releasing hormone receptor (Homo sapiens) (UniProt P30968); test: Human gonadotropin-releasing hormone receptor (GnRHR) small molecule agonists, calcium flux assay in GnRHR-HEK293 cells (AID 1920063); further: nearly all actives have a fitted effect of over 35% in size
Gonadotropin-releasing hormone receptor (Homo sapiens), sequence (P30968 whole entry, looked up): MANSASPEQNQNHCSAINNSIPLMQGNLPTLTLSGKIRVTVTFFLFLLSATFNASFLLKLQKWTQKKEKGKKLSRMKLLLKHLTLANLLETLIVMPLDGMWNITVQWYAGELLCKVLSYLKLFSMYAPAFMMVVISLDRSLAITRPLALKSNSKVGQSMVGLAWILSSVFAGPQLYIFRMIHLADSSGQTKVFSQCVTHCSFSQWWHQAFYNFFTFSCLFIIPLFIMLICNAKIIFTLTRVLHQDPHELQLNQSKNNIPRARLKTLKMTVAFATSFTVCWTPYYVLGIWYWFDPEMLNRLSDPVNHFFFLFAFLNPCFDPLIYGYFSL
Procedure, shortened: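 Stable human GnRHR HEK293 line. 18 h plating, then calcium dye for 1 h at 37 C. Agonist-mode compound addition from DMSO stocks; fluorescence monitored 3 min.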

[4] = target: KiSS-1 receptor (Homo sapiens) (UniProt Q969F8); test: Human kisspeptin (KISS1R) small molecule agonists, calcium flux assay in KISS1R-HEK293 cells (AID 1920064; active means well fitted curve in the direction sought with a large enough effect in the repeat runs; an effect the other way counts as inactive or inconclusive)
KiSS-1 receptor (Homo sapiens), sequence (Q969F8 whole entry, looked up): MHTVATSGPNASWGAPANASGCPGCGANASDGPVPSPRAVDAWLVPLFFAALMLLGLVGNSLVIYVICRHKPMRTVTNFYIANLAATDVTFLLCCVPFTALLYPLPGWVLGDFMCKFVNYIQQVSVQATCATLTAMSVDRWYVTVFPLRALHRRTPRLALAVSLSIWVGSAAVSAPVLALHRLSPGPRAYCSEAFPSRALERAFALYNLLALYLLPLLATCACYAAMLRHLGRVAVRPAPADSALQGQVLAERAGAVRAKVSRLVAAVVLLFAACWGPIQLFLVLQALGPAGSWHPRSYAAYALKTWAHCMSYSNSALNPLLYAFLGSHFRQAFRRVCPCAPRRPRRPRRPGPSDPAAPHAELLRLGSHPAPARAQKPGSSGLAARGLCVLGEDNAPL
Procedure, shortened: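 After overnight (18 h) culture at 37 C/5% CO2, human KISS1R-HEK293 cells received calcium dye for 1 h, then test compound; emission at 540 nm (excitation 480 nm) was tracked for 3 min.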

[5] = G protein-coupled receptor (GPCR) small molecule agonists, calcium flux assay: HEK293 wild type cell line counter screen (AID 1920065)
Procedure, shortened: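 Following 18 h incubation at 37 C/5% CO2, plates got calcium dye for 1 h; compounds, ATP or DMSO were then pinned in and fluorescence followed kinetically (480/540 nm).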

[6] = p53 small molecule agonists, cell-based qHTS assay with human liver microsomes (AID 1963577);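 further: p53 response element beta-lactamase reporter cells with liver microsomes plus NADPH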
Procedure, shortened: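 HLM-supplemented p53RE-bla reporter assay: 16 h compound exposure at 37 C, microsomes and NADPH each 0.5 mg/mL final, read by fluorescence intensity.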

[7] = p53 small molecule agonists, cell-based qHTS assay with rat liver microsomes (AID 1963578)
Procedure, shortened: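 Quantitative HTS of the Tox21 10K library: p53RE-bla cells, rat liver microsomes plus NADPH at 0.5 mg/mL final each, 16 h at 37 C, beta-lactamase fluorescence detection.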

[8] = p53 small molecule agonists, cell-based qHTS assay with human liver microsomes: qHTS cell viability counter screen (AID 1963579); further: nearly all actives have a fitted effect of over 45% in size
Procedure, shortened: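 Viability of p53RE-bla cells is measured as CellTiter-Glo luminescence following a 16 h, 37 C incubation with compound, liver microsomes from human donors and NADPH.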

[9] = p53 small molecule agonists, cell-based qHTS assay with rat liver microsomes: qHTS cell viability counter screen (AID 1963580); further: nearly all actives have a fitted effect of over 45% in size
Procedure, shortened: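 Cytotoxicity counter screen: intracellular ATP measured by CellTiter-Glo luminescence in the same wells as the beta-lactamase reporter read, on HCT-116 p53RE-bla cells exposed 16 h at 37 C to compounds with rat liver microsomes and NADPH, each 0.5 mg/mL final.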

[10] = p53 small molecule agonists, cell-based qHTS assay: qHTS cell viability counter screen (AID 1963581); further: nearly all actives have a fitted effect of over 45% in size
Procedure, shortened: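 qHTS counter screen: 16 h compound exposure at 37 C of p53RE-bla HCT-116 cells (4,000 per well, seeded 5 h prior), cell viability by ATP luminescence.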

[11] = target: 5-hydroxytryptamine receptor 2A (Homo sapiens) (UniProt P28223); test: 5-hydroxytryptamine receptor 2A (HTR2A) small molecule antagonists, cell-based qHTS assay (AID 1963586); further: nearly all actives have a fitted effect of over 45% in size; further: potency means the concentration at half of the fitted maximal effect
5-hydroxytryptamine receptor 2A (Homo sapiens), sequence (P28223 whole entry, looked up): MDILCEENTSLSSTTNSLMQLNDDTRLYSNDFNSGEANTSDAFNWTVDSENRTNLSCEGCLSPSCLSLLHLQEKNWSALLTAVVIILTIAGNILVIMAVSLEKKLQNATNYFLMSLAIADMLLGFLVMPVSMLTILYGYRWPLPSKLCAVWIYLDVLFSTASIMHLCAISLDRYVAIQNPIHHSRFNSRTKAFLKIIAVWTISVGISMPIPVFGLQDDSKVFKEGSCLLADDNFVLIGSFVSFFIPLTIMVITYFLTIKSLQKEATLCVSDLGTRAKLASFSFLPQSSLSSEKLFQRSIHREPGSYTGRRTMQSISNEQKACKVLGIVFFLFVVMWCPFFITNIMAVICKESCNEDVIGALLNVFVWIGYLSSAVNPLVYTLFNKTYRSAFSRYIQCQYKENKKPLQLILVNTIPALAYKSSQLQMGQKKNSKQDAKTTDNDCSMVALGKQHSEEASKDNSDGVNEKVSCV
Procedure, shortened: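 CHO cells stably expressing human HTR2A were plated for 18 h at 37 C, then loaded with calcium dye for 1 h. Compounds were preincubated 5 min at room temperature before DOI (4 nM solution) was added. Kinetic fluorescence was read for 3 min.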

[12] = target: 5-hydroxytryptamine receptor 2A (Homo sapiens) (UniProt P28223); test: 5-hydroxytryptamine receptor 2A (HTR2A) small molecule agonists, cell-based qHTS assay (AID 1963587); further: nearly all actives have a fitted effect of over 30% in size
Procedure, shortened: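 CHO cells stably expressing human HTR2A, plated 18 h, loaded with calcium dye 1 h at 37 C. Agonist mode: compounds added and intracellular calcium fluorescence recorded kinetically for 2 min at 1 sec intervals.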

[13] = target: Muscarinic acetylcholine receptor M1 (Homo sapiens) (UniProt P11229); test: Cholinergic receptor muscarinic 1 (CHRM1) small molecule antagonists, cell-based qHTS assay (AID 1963588); further: nearly all actives have a fitted effect of over 40% in size
Muscarinic acetylcholine receptor M1 (Homo sapiens), sequence (P11229 whole entry, looked up): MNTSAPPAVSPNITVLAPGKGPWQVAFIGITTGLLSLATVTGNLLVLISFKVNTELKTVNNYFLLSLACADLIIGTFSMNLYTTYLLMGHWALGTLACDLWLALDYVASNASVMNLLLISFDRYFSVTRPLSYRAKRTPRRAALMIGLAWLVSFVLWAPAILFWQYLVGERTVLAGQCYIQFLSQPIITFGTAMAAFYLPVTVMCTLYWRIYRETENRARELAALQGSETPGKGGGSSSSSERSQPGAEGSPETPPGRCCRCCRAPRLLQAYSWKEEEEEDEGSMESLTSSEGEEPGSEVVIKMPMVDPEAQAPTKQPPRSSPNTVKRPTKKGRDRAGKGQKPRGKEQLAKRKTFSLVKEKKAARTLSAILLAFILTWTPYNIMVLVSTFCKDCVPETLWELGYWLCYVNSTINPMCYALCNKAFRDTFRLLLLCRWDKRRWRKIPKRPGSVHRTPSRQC
Procedure, shortened: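 Compounds were tested at 15 concentrations in three independent runs. Dye-loaded CHRM1-CHO cells were exposed 5 min at room temperature before stimulation by acetylcholine added at 50nM. Intracellular calcium was read kinetically on FDSS for 3 min.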

[14] = target: Muscarinic acetylcholine receptor M1 (Homo sapiens) (UniProt P11229); test: Cholinergic receptor muscarinic 1 (CHRM1) small molecule agonists, cell-based qHTS assay (AID 1963589); further: nearly all actives have a fitted effect of over 35% in size
Procedure, shortened: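 Kinetic fluorescence (1 s intervals) of calcium-sensitive dye in human M1 CHO cells after compound addition; cells pre-incubated 18 h at 37 C/5% CO2 and dye-loaded 1 h.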

[15] = target: Beta-2 adrenergic receptor (Homo sapiens) (UniProt P07550); test: Adrenergic beta2 receptor (ADRB2) small molecule antagonists, cell-based qHTS assay (AID 1963592); further: series mostly up to about 92 µM; nearly all actives have a fitted effect of over 50% in size
Beta-2 adrenergic receptor (Homo sapiens), sequence (P07550 whole entry, looked up): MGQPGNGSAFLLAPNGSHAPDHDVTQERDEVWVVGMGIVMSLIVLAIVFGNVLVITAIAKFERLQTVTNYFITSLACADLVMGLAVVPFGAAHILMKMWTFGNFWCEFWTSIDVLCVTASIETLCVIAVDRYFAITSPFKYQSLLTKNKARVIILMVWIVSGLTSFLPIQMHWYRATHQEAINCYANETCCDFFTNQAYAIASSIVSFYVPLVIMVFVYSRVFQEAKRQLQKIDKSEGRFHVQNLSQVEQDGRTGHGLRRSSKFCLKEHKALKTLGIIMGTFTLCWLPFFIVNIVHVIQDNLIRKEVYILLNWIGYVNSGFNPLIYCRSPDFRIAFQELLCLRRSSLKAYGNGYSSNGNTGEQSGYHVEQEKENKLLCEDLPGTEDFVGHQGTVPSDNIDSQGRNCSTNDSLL
Procedure, shortened: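 Assay format: CHO-ADRB2 cells, 18-20hr seeding at 37C/5% CO2, then compound plus 1nM isoproterenol agonist mix for 0.5hr RT. Homogeneous time-resolved fluorescence cAMP detection after 1hr, expressed as 665/615 nm ratio.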

[16] = target: Beta-2 adrenergic receptor (Homo sapiens) (UniProt P07550); test: Adrenergic beta2 receptor (ADRB2) small molecule agonists, cell-based qHTS assay (AID 1963593);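 further: CHO cells stably overexpressing human ADRB2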
Procedure, shortened: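 CHO cells stably over-expressing ADRB2 were plated overnight at 37C, then dosed with compounds plus a stimulation mix containing 100uM IBMX and 25uM Ro-20-1724 for 0.5hr at room temperature. cAMP was measured by HTRF competition, 1hr.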

[17] = target: D(2) dopamine receptor (Homo sapiens) (UniProt P14416); test: Dopamine D2 receptor (DRD2) small molecule agonists, cell-based qHTS assay (AID 1963594); further: nearly all actives have a fitted effect of over 35% in size
D(2) dopamine receptor (Homo sapiens), sequence (P14416 whole entry, looked up): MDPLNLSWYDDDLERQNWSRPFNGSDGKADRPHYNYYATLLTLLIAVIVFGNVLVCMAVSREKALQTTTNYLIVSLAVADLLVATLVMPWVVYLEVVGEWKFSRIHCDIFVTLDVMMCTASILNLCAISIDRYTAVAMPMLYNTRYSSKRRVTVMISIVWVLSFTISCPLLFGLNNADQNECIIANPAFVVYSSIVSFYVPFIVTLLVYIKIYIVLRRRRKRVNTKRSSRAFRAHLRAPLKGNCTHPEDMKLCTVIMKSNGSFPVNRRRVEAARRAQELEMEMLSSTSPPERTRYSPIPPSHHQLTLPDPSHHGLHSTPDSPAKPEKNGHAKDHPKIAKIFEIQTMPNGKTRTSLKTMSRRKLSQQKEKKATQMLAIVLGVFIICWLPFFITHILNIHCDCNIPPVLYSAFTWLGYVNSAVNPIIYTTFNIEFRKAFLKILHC
Procedure, shortened: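 HEK293 cells stably expressing human DRD2, pre-treated with PDE inhibitor Ro20-1724 (0.1 mM final) and compound 10 min at room temperature, then stimulated with NKH477 (200nM […]) for 30 min. cAMP read by HTRF (665/620 nm).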

[18] = target: D(2) dopamine receptor (Homo sapiens) (UniProt P14416); test: Dopamine D2 receptor (DRD2) small molecule antagonists, cell-based qHTS assay (AID 1963595; active means well fitted inhibition curve with a large enough effect in the signal ratio in the repeat runs, with a control signal flat; the % refers to the signal ratio)
Procedure, shortened: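 HTRF cAMP read-out at 665 and 620 nm emission (340 nm excitation). Antagonist mode: compounds were tested against 12 nM quinpirole in DRD2-HEK293 cells, with 200 nM NKH477 raising cAMP and 0.1 mM Ro20-1724 blocking its breakdown.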

[19] = cAMP Responsive Elements (CRE) small molecule agonists, cell-based qHTS assay (AID 1963590)
Procedure, shortened: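 Test agents in DMSO were incubated 3 h at 37 C/5% CO2 with CRE-bla HEK 293T cells seeded 18 h earlier; LiveBLAzer B/G FRET substrate was added and read after 2 h at room temperature.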

[20] = cAMP Responsive Elements (CRE) small molecule antagonists, cell-based qHTS assay (AID 1963591; active means well fitted inhibition curve with a large enough effect in the signal ratio in the repeat runs, not every such curve was filed as active; the % refers to the signal ratio)
Procedure, shortened: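 Reporter line CRE-bla HEK 293T in dialyzed-FBS DMEM; cells preincubated 18 h, treated 3 h with compound plus NKH477 (0.25 uM final); LiveBLAzer FRET, 2 h RT.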

Structure (SMILES)	Potency [1]	Potency [2]	Potency [3]	Potency [4]	Potency [5]	Potency [6]	Potency [7]	Potency [8]	Potency [9]	Potency [10]	Potency [11]	Potency [12]	Potency [13]	Potency [14]	Potency [15]	Potency [16]	Potency [17]	Potency [18]	Potency [19]	Potency [20]
O=C(O)CCCCCCCCCCCC(=O)O	30.1 µM (active) and inactive	inactive	inactive	inactive	inactive	inactive	inactive	inactive	inactive	inactive	inactive	inactive	inactive	inactive	inactive	inactive	inactive	inactive	–	–
CC1=NN(c2ccc(S(=O)(=O)O)cc2)C(=O)C1	inactive	inactive	inactive	inactive	inactive	inactive	inactive	inactive	inactive	inactive	inactive	inactive	inactive	–	inactive	inactive	–	inactive	inactive	inactive
Cc1c(C)c2c(c(C)c1O)CCC(C)(COc1ccc(CC3SC(=O)NC3=O)cc1)O2 (stereo unspecified)	inactive	inactive	inactive	inactive	inactive	inactive	inactive	inactive	inactive	inactive	–	–	–	–	inactive	inactive	inactive	inactive	–	–
CCCC1O[C@@H]2C[C@H]3[C@@H]4CCC5=CC(=O)C=C[C@]5(C)[C@H]4[C@@H](O)C[C@]3(C)[C@]2(C(=O)CO)O1 (stereo partly specified)	inactive	inactive	inactive	inactive	inactive	inactive	inactive	inactive	inactive	inactive	–	–	–	–	inactive	inactive	inactive	inactive	–	–
CC(C)(C)c1nnc(NS(=O)(=O)c2ccc(N)cc2)s1	inactive	inactive	inactive	inactive	inactive	inactive	inactive	inactive	inactive	–	7.29 µM (active)	inactive	inactive	inactive	inactive	inactive	inactive	inactive	inactive	inactive
CC1CC(O)CC(C)(C)C1 (stereo unspecified)	inactive	inactive	inactive	inactive	inactive	inactive	inactive	inactive	inactive	–	inactive	inactive	inactive	inactive	inactive	inactive	inactive	inactive	inactive	inactive
C=C(CC)C(=O)c1ccc(OCC(=O)O)c(Cl)c1Cl	inactive	24.2 µM (active) and 29.8 µM (active)	inactive	inactive	inactive	inactive	inactive	inactive	inactive	inactive	–	–	–	–	inactive	inactive	inactive	inactive	–	–
